# High-throughput results: PubChem, several laboratories
# This is a sample that favours compounds with a hit; in the whole collection about 7.9% have one here.
# PLAP act: human PLAP activation; purified PLAP enzyme, luminescent substrate read-out; stronger effect = higher value; AID 696; P05187; hit rate 1.2% among 96,000; activation fold at 20 µM; in the data active = activation fold above about 2
# Cav3 T inh: blocks human Cav3.2 T-type calcium channel; O95180; Cav3.2-expressing cells, Fluo-4 calcium fluorescence FDSS; stronger effect = lower value; B-score at 10 µM; hit rate 4% among 100,000;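 active = single-dose well whose peak fluorescence ratio is a statistical outlier from its plate by either plate-standardised score or position-corrected B-score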
# M1 antag: M1 muscarinic receptor (rat) antagonism | P08482 | CHO-M1 cells, Fluo-4 calcium, ACh EC80 antagonist mode; stronger effect = lower value | B-score at 10 µM | hit rate 3.4% among 64,000;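 active = calcium fluorescence response, raw or row-and-column corrected B-score, differing from the plate sample mean either way at a set confidence level, mostly lower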
# Target sequence (P08482 whole entry, looked up): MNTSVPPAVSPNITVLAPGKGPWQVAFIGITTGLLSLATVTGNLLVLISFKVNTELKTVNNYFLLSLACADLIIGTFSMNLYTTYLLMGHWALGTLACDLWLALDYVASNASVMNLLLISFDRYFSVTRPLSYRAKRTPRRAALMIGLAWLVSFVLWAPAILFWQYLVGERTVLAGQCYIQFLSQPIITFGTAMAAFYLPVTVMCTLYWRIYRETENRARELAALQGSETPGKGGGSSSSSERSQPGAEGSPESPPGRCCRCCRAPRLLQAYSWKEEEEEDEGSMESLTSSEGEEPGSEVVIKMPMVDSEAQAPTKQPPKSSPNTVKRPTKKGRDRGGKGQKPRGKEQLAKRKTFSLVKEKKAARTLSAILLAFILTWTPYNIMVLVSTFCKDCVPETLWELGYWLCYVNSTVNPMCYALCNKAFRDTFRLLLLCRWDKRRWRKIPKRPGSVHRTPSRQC
# HER2 expr 66K: inhibitors of human Her2 kinase expression; SKBR-3 HER2 protein level, AlphaScreen, 18-24 h; stronger effect = lower value; P04626; HER2 level % of control, % at 10 µM; hit rate 0.69% among 65,000;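 active = HER2 level under 5% of the carrier-only control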;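 also: lower value means stronger loss of Her2 protein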
# M1 agonist: M1 muscarinic receptor agonism; hit rate 3% among 64,000; CHO-M1 cells, Fluo-4 calcium fluorescence, agonist mode; stronger effect = higher value; B-score at 10 µM;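 active = fluorescence rise, raw or as B-score row- and column-corrected plate score, outside the 99.7% band of its plate's samples, either direction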
# Numbers stand for hits; 0 = inactive; - = not tested or not shown; ! = not active in a repeat.
SMILES,PLAP act,Cav3 T inh,M1 antag,HER2 expr 66K,M1 agonist
Cc1cc(C)c(OCCCCNCc2ccccc2)c(Cl)c1,0,0,-,-,-
CSc1nncn1/N=C/c1ccccc1F,0,0,-,-,-
CCN(CC)S(=O)(=O)c1cc(Br)ccc1OC,0,0,0,0,0
Clc1ccc(OCc2nnc(SCc3nc4ccccc4[nH]3)n2Cc2ccco2)cc1,0,-8.5,0,0,0
O=S(=O)(c1ccc2ccccc2c1)N(CC(O)COCc1ccco1)c1ccccc1 (stereo not given),0,-5.13,-,-,-
COc1ccc(N2CCN(CCNC(=O)Nc3ccc(Cl)cc3)CC2)cc1,0,0,-,-,-
N#Cc1nc(-c2cccs2)oc1NCCc1ccccc1,0,0,0,0,0
COc1ccc(Cl)cc1NC(=O)CCN1CCN(c2ccccc2C)CC1,0,0,0,0,0
Cc1ccc(N2C(=O)CC2(C#N)c2ccc(OCc3ccccc3)cc2)cc1 (stereo not given),0,0,-,-,-
COC(=O)c1ccccc1NC(=O)Cn1c(SC)c(F)cnc1=O,0,0,1,0,0
N#Cc1c(NC(=O)COC(=O)C2CC3C=CC2C3)oc(-c2ccccc2)c1-c1ccccc1 (stereo not given),0,-6,0,0,0
Cc1cc(N2CCC3(CC2)OCCO3)n2nc(C)c(-c3ccc(Cl)cc3)c2n1,-,-,0,-19,0
COC(=O)Nc1ccc(S(=O)(=O)N2c3ccccc3CCC2C)cc1 (stereo not given),0,-7.2,0,0,0
O=C1c2[nH]nc(-c3ccccc3O)c2C(c2cccc(O)c2)N1Cc1ccco1 (stereo not given),2.2,-5,-,-,-
CCn1c(CSCc2ccc(C)cc2)nnc1SCC(=O)N1CCN(c2ccccc2)CC1,0,-5.6,-,-,-
Cc1ccc(NC(=S)C2=C(O)c3ccccc3N(C)S2(=O)=O)cc1,0,0,-,-,-
CCC1=C(OC(=O)N(CC)CC)N2C(=O)OC(=NCC3CC3)[C@]2(Cc2ccccc2)[C@H]2C1=CC[C@H]1C(=O)N(c3ccccc3)C(=O)[C@H]12,-,0,-,-,-
O=C(CSc1nc2ccccc2[nH]1)NCc1ccco1,0,0,0,0,0
COc1ccccc1-n1c(C)cc(C=O)c1C,0,0,-,-,-
COC(=O)Cc1cc(=O)[nH]c(Nc2nc3ccccc3o2)n1,2.6,3.46,0,0,0
COc1ccc(-n2c(SCC(=O)NCC3CCCO3)nc3ccccc32)cc1 (stereo not given),0,0,-,-,-
CCOC(=O)c1c(C)c(C(=O)NCc2cccnc2)c(C)n1CC,0,0,0,0,0
COCCN1C(=O)N[C@@H](c2ccco2)C(C(=O)OC)=C1C,-,0,-,-,-
COc1ccc(-c2nc(NC(=O)Cn3ccc(C(F)(F)F)n3)sc2C)cc1,0,-7.56,-,-,-
O=[N+]([O-])c1ccc2c(c1)C(N1CCOCC1)/C(=C/COc1ccc(Cl)cc1Cl)O2 (stereo not given),0,-3.6,-,-,-
SMILES,PLAP act,Cav3 T inh,M1 antag,HER2 expr 66K,M1 agonist
COc1ccc2cc3cc(C(=O)NCCCN4CCOCC4)oc3nc2c1,0,0,0,0,0
O=C(Nc1nc2cc(Cl)ccc2s1)C1CCCN(S(=O)(=O)c2cccc3cccnc23)C1 (stereo not given),0,0,-,-,-
COc1ccc(-c2cc(C(F)F)n3ncc(C(=O)NCC4CCCO4)c3n2)cc1 (stereo not given),0,0,0,0,0
c1ccc2nc3ccccc3nc2c1,-,-4.4,-,-,-
COc1ccc(C(CNC(=O)c2cc3ccccc3cc2OC)N2CCCC2)cc1 (stereo not given),0,-,-,-,-
COc1cccc(NC(=S)NCCC(c2ccccc2)c2ccccc2)c1,0,-6.92,-,-,-
Cc1ccc(S(=O)(=O)n2nc(OC(=O)c3c(-c4ccccc4Cl)noc3C)cc2N)cc1,0,-7.4,0,0,0
CC(Sc1nc2ccccc2s1)C(=O)N1CCOCC1 (stereo not given),0,0,-,0,-
O=C(CN1C(=O)c2ccccc2C1=O)NCC1COc2ccccc2O1 (stereo not given),0,0,1.21,0,0
COc1ccc2[nH]c(=O)c(CN(Cc3nnnn3Cc3ccccc3)CC3CCCO3)cc2c1 (stereo not given),0,0,0,0,0
Cc1ccc(NC(=O)NNC(=O)Cn2nc(-c3ccccc3)c(-c3ccccc3)c(C#N)c2=O)cc1,0,-7,-,-,-
CCC(=O)N1CCN(c2ccc(NC(=O)COc3ccccc3Cl)cc2)CC1,0,0,-,-,-
COc1cccc(/C=N/NC(=O)c2c(-c3ccccc3)noc2C)c1O,2.2,0,-,-,-
COc1ccc(NC(C)C(=O)N/N=C/c2ccccc2OCc2ccc(Br)cc2)cc1 (stereo not given),0,-5.9,-,-,-
COCCn1cnc2c(c1=O)c1nc3ccccc3nc1n2/N=C/c1cccc(OC)c1OC,-,-,0,-0.7,0
CCOC(=O)c1c(C)n(C)c2ccc(OC)c(NC(=O)CN3CCN(C(=O)c4ccco4)CC3)c12,0,0,0,0,0
NC(=O)[C@@H]1CC2(CC(c3cccc(NC(=O)[C@@H]4CCC(=O)N4)c3)=NO2)CN1C(=O)Cc1ccc([N+](=O)[O-])cc1 (stereo not given in full),-,0,-,-,-
CN1CC=C2C(C#N)=C(N)C(C#N)(C#N)C(c3ccsc3)C2C1 (stereo not given),0,0,-,-,-
O/N=C/c1ccc(OCC(O)COc2ccc(/C=N/O)cc2)cc1,0,0,0,0,0
COc1ccc(-n2c(Cc3cccn3C)nnc2SCC(=O)Nc2ccc(C(C)=O)cc2)cc1,0,-8.4,0,0,0
O=c1[nH]c2ccccc2n1Cc1ccccc1,0,0,-,-,-
CC(C)(C)c1cc(/C=N/NC(=O)Cc2nc3ccccc3[nH]2)cc(C(C)(C)C)c1O,2,-7.6,-,-,-
O=C(Cc1cscn1)c1ccc(O)cc1O,0,0,0,-18.5,0
C(=C\c1ccccc1)/CSc1nnc(-c2ccccn2)n1Cc1ccco1,0,-5.5,0,0,0
COc1ccc(C2CC(=O)c3cnc(N4CCN(Cc5ccccc5)CC4)nc3C2)cc1 (stereo not given),0,0,0,0,0
SMILES,PLAP act,Cav3 T inh,M1 antag,HER2 expr 66K,M1 agonist
Clc1ccccc1-c1nnn(Cc2ccc(-c3nn[nH]n3)cc2)n1,0,-4.85,0,0,0
N#C/C(=C\c1cc(Cl)cc(Cl)c1O)C(=O)NC1CCCCC1,0,0,-,-,-
O=C1N(c2ccccc2)C2CS(=O)(=O)CC2N1c1ccc(Br)cc1 (stereo not given),0,-2.4,0,0,0
c1ccc(CN(CC2=NCCN2)c2ccccc2)cc1,-,-2.8!,0,0,0
O=C(O)Cn1c(CC(=O)N2CCCC2)nc2ccccc21,0,0,0,0,0
Cc1nc(N2CCN(C(=O)c3ccc(Cl)cc3)CC2)c(C#N)c2c1COC(C)(C)C2,0,0,0,0,0
Cc1cccn2c(=O)c3cc(C(=O)N4CCN(c5ccccc5)CC4)n(C)c3nc12,-,-,0,0,0
CCN1CCCC1CNC(=O)c1ccc(CS(=O)(=O)c2ccccc2C)o1 (stereo not given),0,0,0,0,0
Cc1cc(C)c(N=C2CCCN2Cc2ccccc2)c(C#N)c1,-,-4.8,-,-,-
